Source: PubChem BioAssay (The Scripps Research Institute Molecular Screening Center)
hgDAF-12 ag: activates the H. glycines DAF-12 receptor ligand-binding domain; HEK293 GAL4-hgDAF12 UAS-luciferase reporter, agonist luminescence; normalized to butyrate control; activation, % at 6.8 µM; 370,000 compounds, 1.8% hits;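 active = activation above a cutoff set at the mean of all screened compounds plus 3 SD, cut at about 10% in these data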
DAX1 inh-1: inhibits human nuclear receptor DAX1 | AID 504766 | HEK293 Gal4-DAX1 luciferase reporter, luminescence | 340,000 compounds, 0.99% hits | inhibition, % at 6.75 µM | P51843;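 active = inhibition above the mean over all tested compounds plus 3 SD, cut at about 4.2% in these data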;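 note: inhibition shows as a rise in luminescence from relieved DAX1 repression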
AHR activator: activators of human aryl hydrocarbon receptor; P35869; activation, % at 5 µM; AID 2796; 320,000 compounds, 2.5% hits; AHR-responsive luciferase reporter cells, luminescence; in the data active = activation above about 47%
Target sequence (P35869 whole entry, looked up): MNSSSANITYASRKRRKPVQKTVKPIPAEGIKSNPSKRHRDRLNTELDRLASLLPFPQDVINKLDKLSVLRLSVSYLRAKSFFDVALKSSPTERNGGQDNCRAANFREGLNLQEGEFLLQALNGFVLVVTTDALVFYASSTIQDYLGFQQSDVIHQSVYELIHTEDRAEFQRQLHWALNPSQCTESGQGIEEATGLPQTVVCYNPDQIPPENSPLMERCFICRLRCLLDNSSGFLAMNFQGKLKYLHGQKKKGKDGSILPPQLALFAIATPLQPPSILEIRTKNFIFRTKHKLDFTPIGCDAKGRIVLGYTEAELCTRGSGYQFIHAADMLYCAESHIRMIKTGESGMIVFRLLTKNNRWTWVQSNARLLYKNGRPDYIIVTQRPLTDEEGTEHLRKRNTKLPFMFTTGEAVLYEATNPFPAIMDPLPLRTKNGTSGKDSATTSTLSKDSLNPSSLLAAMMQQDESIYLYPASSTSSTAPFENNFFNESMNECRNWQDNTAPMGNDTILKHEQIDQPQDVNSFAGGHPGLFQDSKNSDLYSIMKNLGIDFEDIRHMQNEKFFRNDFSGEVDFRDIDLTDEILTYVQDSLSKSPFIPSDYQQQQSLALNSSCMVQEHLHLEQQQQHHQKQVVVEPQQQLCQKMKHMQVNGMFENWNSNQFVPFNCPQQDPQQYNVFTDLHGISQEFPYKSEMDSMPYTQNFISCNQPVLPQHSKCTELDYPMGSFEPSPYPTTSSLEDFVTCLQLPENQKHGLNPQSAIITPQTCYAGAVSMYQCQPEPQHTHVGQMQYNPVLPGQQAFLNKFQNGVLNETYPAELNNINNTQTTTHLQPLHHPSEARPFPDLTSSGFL
DAX1 inh-2: inhibitors of DAX1 repression of SF-1 activated StAR promoter; 370,000 compounds, 1.1% hits; inhibition, % at 6.8 µM; AID 652010; HEK293T StAR-luciferase reporter, SF-1/DAX-1 repression relief;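 active = inhibition above the mean over all tested compounds plus 3 SD, cut at about 3.6% in these data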;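 note: higher inhibition means more luminescence from relief of DAX-1 repression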
hcDAF-12 act: activates DAF-12 receptor from parasite H. contortus; activation, % at 6.8 µM; 370,000 compounds, 1.4% hits; HEK293 hcDAF-12 lit1-tk-luc reporter, luminescence; 0% DMSO, 100% Δ7-dafachronic acid; AID 652067;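 active = activation above the mean of all tested compounds plus 3 SD, cut at about 5.5% in these data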
ssDAF12 agonist: activators of S. stercoralis DAF-12 nuclear receptor | HEK293 ssDAF-12/GRIP1 lit1-tk-luc reporter, luminescence; % of 3 µM dafachronic acid response | activation, % at 6.8 µM | 370,000 compounds, 1% hits | AID 652126;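 active = activation above the mean over all tested compounds plus 3 SD, cut at about 0.9% in these data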
Of the large screens only hits and unclear results are named; the others gave an inactive call. This is a sample that favours compounds with a hit; in the whole collection about 5.7% have one here.

c1cn2cc(CSC3CCCCC3)nc2s1	hgDAF-12 ag 13
N/C(=N\OC(=O)C12CC3CC(CC(C3)C1)C2)c1ccccc1	none
N/C(=N\OC(=O)C12CC3CC(CC(C3)C1)C2)c1ccccn1	hgDAF-12 ag 11
O=C(Nc1ccccn1)c1cccc(S(=O)(=O)N2CCCc3ccccc32)c1	none
C[C@H]1CN(c2ccccc2)C(=O)[C@@H]1CC(=O)Nc1ccccc1	none (no result: AHR activator)
COc1ccc(NC(=O)NCCN2C(=O)C3C4C=CC(C4)C3C2=O)cc1 (stereo unspecified)	DAX1 inh-1 6.0
Cc1ccc(S(=O)(=O)NCc2csc(C)n2)cc1	none (no result: AHR activator)
CNc1nc(Cl)nc2c1ncn2-c1ccccc1	DAX1 inh-1 4.6 (no result: AHR activator)
Cc1ccc(CNS(=O)(=O)c2ccccc2[N+](=O)[O-])cc1	none
CCc1cc2c(nc1CC)CCCN2C	none (no result: DAX1 inh-1, AHR activator)
CN(C)S(=O)(=O)c1cccc(C(=O)Nc2ccccc2)c1	none
CCCOc1cccc(C(=O)Nc2cccnc2)c1	none
C=CC[C@@H](CC(=O)N[C@H](CO)Cc1ccccc1)C(=O)N[C@H](COC(=O)[C@@H](CC=C)Cc1ccc(F)cc1)Cc1c[nH]c2ccccc12	none
Clc1ccc(OCc2cn3ccccc3n2)c2ncccc12	AHR activator 49
Cc1ccnc(NC(=O)Cn2cc([N+](=O)[O-])cn2)c1	hgDAF-12 ag 11
COc1cc2c(cc1OC)CN(c1ccc(C(N)=O)cc1[N+](=O)[O-])CC2	none
COc1ccc(/C=N/Nc2cc(N3CCOCC3)ncn2)c(OC)c1	none
Cc1onc(-c2ccccc2)c1C(=O)Nc1ccc(NC(=O)c2c(-c3ccccc3)noc2C)cc1	DAX1 inh-1 5.1
COc1cccc(N/C=C/C(=O)c2ccc(OC)c(OC)c2)c1	none
CCOc1ccc(NC(=O)CN(C)C(=O)c2cccnc2SC)cc1OCC	none
Cc1cccc(NC(=O)c2ccccc2OCC(=O)N2CCOCC2)c1C	none
CCn1c(SCc2nc3ccccc3c(=O)[nH]2)nc2ccccc2c1=O	AHR activator 67.3
O=C(COC(=O)c1c(F)cccc1Cl)NCC1CCCCC1	hgDAF-12 ag 11
Cn1c(SCC(=O)Nc2ccc(S(=O)(=O)Nc3nccs3)cc2)nc2sc3c(c2c1=O)CCCC3	none (no result: DAX1 inh-1, AHR activator)
Cc1cc(N2CCN(CC(C)(C)O)C[C@H]2C)ccc1N1CCN(CC(C)(C)O)[C@@H](C)C1	none (no result: DAX1 inh-1, AHR activator)
Cc1sc2nc(CN3CCOCC3)nc(NS(=O)(=O)c3ccc4c(c3)OCCO4)c2c1C	none
CCc1nnc(NC(=O)CCC(=O)NC2CC2)s1	none
Cc1ccc(Nc2nc(-c3sc(C)nc3C)cs2)cc1	AHR activator 62
CCOC(=O)c1c(NC(=O)CN2CCN(c3ccc(Cl)cc3)CC2)sc(C)c1C	none
C=CCn1cccc(C(=O)Nc2ccc(C)c(Cl)c2)c1=O	none (no result: AHR activator)
O=C1c2cccc3cccc(c23)C(=O)C1(O)O	hcDAF-12 act 5.8
O=C(CCC(=O)Nc1ccc(F)cc1)N/N=C/c1cccnc1	none
CC(=O)c1cccc(NC(=O)c2ccc(N(C)S(=O)(=O)c3ccc(C)cc3)cc2)c1	AHR activator 48
ClC1(Cl)CC1CSc1nc2ccccc2[nH]1 (stereo unspecified)	hgDAF-12 ag 12.3
Cc1cc(OCC(=O)N2CCCCCC2)ccc1[N+](=O)[O-]	hgDAF-12 ag 12
c1ccc(-c2noc(C34CC5CC(CC(C5)C3)C4)n2)cc1	none
CC(=O)c1c(C)[nH]c(C(=O)Nc2cc(S(=O)(=O)N3CCCCC3)ccc2C)c1C	none
O=C1c2ccccc2-c2nnc(-c3ccc(O)cc3)cc21	hgDAF-12 ag 11, hcDAF-12 act 5.9
NC(=O)[C@@H]1CCCN1C(=O)c1ccc2oc(CCc3ccccc3)nc2c1	DAX1 inh-2 3.6 (no result: AHR activator)
N=C1C(=O)OCC1c1ccccc1NC(=O)Nc1ccccc1 (stereo unspecified)	DAX1 inh-1 7.1
Cc1cccc(NC(=O)CNC(=O)c2ccc3c(c2)OCO3)n1	AHR activator 50
CN(C)S(=O)(=O)c1ccc(N2CCCC2)c(C(=O)Nc2nc3ccc(F)cc3s2)c1	ssDAF12 agonist 0.9
C=CCN1C(=O)[C@H](CC(=O)NCc2cccc(C(F)(F)F)c2)[C@@]2(C(=O)OCC)CCCC=C12	none (no result: DAX1 inh-1, AHR activator)
C=CCCC(=O)Nc1nc(C)c(-c2csc(Nc3cc(Cl)ccc3OC)n2)s1	AHR activator 72
Cc1[nH]c2ccccc2c1/C=C/C(=O)c1ccncc1	AHR activator 56
O=C(/C=C/c1ccc([N+](=O)[O-])cc1)N1CCN(c2ccccc2F)CC1	DAX1 inh-1 5.2
c1ccc2sc(-c3ccc4c(c3)OCO4)nc2c1	AHR activator 65.0 (no result: hgDAF-12 ag, DAX1 inh-2, hcDAF-12 act, ssDAF12 agonist)
COc1ccc(/C=N/Nc2ccc([N+](=O)[O-])cc2)cc1Cn1cc([N+](=O)[O-])cn1	AHR activator 69
Fc1ccc(-c2nc3ccccn3c2NCc2ccc3c(c2)OCO3)cc1	none
O=C(COC(=O)Cc1ccc(Cl)cc1)NCc1ccco1	none
O=C(O)CCCC(=O)Nc1ccc(Oc2ncnc3cc(Cl)ccc23)nc1	DAX1 inh-1 5.9
CC(C)Cc1nnc(NC(=O)CCC(=O)Nc2ccccc2)s1	DAX1 inh-2 3.6
O=C(COc1ccc(F)cc1)N/N=C/c1cccc2cccnc12	none
Cc1occc1-c1nc(-c2ccncc2)no1	none
O=C(O)c1ccccc1C(=O)Nc1ccc(S(=O)(=O)Nc2ccc(F)cc2)cc1	none
Cn1c2ccccc2c2n[nH]c(=S)nc21	AHR activator 75.4
Cn1c(SCC(=O)NCC2CCCO2)ncc(C(=O)Nc2ccc(Cl)cc2)c1=O (stereo unspecified)	AHR activator 55.9
COc1cc2c(cc1OC)C1CCc3cc4c(cc3C1N=C2)OCO4 (stereo unspecified)	hgDAF-12 ag 11 (no result: AHR activator)
C=CCn1cccc(C(=O)Nc2ccc(Cl)cc2)c1=O	AHR activator 51.4
Nc1nc2cc3c(cc2cc1C(=O)NCCc1c[nH]c2ccccc12)OCO3	none (no result: DAX1 inh-1, AHR activator)
NC(Cc1ccc(C(F)(F)F)cc1)c1csc(Nc2nccc(C(F)(F)F)n2)n1 (stereo unspecified)	none (no result: DAX1 inh-1, AHR activator)
CCOc1ccc(C(=O)Nc2cccc(C)n2)cc1	DAX1 inh-2 4.0, ssDAF12 agonist 1.1
CCN(CC)C(=S)Nc1ccc([N+](=O)[O-])cc1	none
CCCCC(=O)N1CCN(c2nc3ccc(OCC)cc3s2)CC1	none
CN(c1ccc(C(=O)Nc2cccc(O)c2)cc1)S(=O)(=O)c1ccccc1	none
CCN1CCCC1CNS(=O)(=O)c1cccc(C(F)(F)F)c1 (stereo unspecified)	none
COc1ccc(S(=O)(=O)N2N=C(c3ccc(NS(C)(=O)=O)cc3)CC2c2ccco2)cc1 (stereo unspecified)	hcDAF-12 act 5.6, ssDAF12 agonist 1.3
CCN(CC(=O)Nc1c(F)cccc1F)C(=O)c1ccc(OCC(=O)N2CCOCC2)c(OC)c1	none (no result: AHR activator)
CCc1nnc(NC(=O)CSc2ccc(-c3ccc(C)cc3)nn2)s1	none
